Laboratory results as given in the supplement of paper PMC6378613.

Compound: Cc1ccc(-c2ccc3c(ccc4sc5c(c43)NC[C@@H](C)NC5=O)n2)cn1
Experiment: kinase activity remaining relative to vehicle control; higher = less inhibition
Procedure: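 In vitro radiometric kinase profiling of the MK2 inhibitor PF-3644022 at 0.1, 1 and 10 µM against a panel of kinases (MRC International Centre for Kinase Profiling, Dundee). Read-out is % kinase activity remaining relative to the vehicle control, mean of n=2.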

UniProt Q7KZI7, sequence (Q7KZI7 whole entry, looked up): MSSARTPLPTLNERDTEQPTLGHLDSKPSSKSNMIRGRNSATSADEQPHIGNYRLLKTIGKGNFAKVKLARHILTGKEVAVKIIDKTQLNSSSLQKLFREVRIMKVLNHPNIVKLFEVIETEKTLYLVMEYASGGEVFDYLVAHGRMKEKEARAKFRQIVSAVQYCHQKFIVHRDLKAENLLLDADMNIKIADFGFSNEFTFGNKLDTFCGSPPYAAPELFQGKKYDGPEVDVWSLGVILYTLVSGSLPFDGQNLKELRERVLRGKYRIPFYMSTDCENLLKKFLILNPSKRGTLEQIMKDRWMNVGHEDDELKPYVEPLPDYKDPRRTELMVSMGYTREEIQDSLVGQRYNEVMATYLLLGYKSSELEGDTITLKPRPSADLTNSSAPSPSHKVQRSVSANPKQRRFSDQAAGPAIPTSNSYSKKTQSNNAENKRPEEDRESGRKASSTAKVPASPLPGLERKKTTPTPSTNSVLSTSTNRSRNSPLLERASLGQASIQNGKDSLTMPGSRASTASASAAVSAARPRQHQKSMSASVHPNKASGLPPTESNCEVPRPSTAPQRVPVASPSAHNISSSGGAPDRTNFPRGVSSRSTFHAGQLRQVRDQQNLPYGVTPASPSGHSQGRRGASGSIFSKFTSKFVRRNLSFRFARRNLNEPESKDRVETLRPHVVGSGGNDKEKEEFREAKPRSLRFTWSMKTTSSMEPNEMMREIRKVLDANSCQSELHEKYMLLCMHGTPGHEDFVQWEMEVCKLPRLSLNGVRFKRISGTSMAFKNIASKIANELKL
UniProt P14616, sequence (P14616 whole entry, looked up): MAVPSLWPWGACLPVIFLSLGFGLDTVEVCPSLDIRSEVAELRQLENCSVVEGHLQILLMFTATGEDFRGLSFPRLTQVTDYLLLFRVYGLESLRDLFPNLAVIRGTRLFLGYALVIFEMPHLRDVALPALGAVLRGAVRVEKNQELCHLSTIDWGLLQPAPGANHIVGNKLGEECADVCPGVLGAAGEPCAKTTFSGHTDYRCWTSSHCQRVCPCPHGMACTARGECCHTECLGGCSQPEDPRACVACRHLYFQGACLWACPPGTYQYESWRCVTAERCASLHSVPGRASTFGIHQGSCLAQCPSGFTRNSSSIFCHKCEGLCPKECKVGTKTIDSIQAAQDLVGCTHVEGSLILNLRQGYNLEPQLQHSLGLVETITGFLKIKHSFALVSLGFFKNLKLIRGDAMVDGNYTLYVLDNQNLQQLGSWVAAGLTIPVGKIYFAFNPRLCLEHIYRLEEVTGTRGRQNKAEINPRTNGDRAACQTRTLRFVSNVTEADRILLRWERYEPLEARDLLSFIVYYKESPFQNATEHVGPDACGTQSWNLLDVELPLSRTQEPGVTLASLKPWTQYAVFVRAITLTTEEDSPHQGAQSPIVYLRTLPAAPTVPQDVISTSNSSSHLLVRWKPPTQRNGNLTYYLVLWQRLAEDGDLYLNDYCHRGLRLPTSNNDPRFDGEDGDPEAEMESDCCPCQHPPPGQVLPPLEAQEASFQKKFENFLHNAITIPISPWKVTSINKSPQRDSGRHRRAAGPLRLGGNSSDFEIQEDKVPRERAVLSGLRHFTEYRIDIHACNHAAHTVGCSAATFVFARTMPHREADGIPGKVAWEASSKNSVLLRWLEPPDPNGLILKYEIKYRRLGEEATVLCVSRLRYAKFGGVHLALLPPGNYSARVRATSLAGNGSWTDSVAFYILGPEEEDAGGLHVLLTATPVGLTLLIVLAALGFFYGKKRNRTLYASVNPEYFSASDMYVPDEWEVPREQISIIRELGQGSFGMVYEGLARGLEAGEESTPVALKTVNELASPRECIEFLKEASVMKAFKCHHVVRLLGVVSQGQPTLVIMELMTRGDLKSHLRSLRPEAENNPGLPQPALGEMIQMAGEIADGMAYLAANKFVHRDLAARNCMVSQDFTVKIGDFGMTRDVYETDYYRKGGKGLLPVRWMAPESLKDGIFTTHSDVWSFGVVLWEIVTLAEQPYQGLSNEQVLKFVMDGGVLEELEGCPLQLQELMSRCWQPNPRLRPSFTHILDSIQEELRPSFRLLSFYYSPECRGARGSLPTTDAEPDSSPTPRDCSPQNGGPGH
UniProt Q9HC98, sequence (Q9HC98 whole entry, looked up): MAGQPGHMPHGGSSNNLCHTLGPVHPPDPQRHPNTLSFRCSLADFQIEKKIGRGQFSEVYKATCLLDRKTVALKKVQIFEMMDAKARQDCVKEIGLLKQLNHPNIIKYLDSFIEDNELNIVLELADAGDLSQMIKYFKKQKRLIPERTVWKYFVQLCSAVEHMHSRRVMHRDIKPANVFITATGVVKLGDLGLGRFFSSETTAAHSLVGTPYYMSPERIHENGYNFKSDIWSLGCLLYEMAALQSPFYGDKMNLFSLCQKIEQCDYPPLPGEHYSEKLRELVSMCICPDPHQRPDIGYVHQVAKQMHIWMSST
UniProt Q9BUB5, sequence (Q9BUB5 whole entry, looked up): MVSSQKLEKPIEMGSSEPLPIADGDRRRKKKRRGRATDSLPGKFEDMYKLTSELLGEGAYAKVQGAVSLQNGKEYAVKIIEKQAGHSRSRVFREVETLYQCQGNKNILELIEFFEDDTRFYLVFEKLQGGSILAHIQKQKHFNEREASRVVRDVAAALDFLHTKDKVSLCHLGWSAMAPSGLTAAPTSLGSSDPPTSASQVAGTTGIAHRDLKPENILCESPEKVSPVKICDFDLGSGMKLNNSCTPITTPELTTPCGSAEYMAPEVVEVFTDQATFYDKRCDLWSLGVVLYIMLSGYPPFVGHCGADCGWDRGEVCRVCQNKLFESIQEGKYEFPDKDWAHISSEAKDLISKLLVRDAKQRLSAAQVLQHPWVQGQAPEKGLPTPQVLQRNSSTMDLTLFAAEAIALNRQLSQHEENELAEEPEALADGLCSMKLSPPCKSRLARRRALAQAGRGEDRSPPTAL
UniProt Q8N4C8, sequence (Q8N4C8 whole entry, looked up): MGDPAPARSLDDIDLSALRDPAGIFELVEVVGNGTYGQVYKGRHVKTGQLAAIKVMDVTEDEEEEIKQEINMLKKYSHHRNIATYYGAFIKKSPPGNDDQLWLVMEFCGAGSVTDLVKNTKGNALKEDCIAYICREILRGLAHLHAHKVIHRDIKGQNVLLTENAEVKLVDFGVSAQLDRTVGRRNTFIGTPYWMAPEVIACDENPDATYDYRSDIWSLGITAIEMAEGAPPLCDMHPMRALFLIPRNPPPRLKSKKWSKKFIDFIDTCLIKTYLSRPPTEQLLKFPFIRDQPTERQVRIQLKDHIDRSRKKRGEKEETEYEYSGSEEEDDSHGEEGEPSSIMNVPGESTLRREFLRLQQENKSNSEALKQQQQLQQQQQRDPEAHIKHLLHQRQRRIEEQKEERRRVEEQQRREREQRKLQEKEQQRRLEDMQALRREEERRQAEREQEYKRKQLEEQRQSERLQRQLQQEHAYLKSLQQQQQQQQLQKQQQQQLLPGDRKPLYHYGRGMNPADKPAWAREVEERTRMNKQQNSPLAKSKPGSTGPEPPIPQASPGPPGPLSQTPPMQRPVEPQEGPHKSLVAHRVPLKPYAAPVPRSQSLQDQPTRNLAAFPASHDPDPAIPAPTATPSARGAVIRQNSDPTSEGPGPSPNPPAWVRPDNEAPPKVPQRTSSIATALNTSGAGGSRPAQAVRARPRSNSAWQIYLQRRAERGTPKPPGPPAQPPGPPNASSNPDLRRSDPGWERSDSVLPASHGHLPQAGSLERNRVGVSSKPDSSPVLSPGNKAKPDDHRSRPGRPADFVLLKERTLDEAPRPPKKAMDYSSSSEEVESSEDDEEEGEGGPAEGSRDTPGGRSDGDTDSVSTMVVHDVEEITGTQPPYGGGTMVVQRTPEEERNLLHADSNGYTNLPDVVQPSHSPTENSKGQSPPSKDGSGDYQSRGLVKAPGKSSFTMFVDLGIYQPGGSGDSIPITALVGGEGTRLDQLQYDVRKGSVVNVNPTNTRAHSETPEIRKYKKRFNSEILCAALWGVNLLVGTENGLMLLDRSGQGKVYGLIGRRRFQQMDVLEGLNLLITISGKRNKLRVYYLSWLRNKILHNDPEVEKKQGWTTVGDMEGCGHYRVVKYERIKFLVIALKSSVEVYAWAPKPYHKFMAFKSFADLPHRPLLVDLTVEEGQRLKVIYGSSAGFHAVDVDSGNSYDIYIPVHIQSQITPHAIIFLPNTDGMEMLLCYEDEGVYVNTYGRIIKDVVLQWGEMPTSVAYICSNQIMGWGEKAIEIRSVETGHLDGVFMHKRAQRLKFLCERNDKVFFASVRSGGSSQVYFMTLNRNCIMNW
UniProt P53350, sequence (P53350 whole entry, looked up): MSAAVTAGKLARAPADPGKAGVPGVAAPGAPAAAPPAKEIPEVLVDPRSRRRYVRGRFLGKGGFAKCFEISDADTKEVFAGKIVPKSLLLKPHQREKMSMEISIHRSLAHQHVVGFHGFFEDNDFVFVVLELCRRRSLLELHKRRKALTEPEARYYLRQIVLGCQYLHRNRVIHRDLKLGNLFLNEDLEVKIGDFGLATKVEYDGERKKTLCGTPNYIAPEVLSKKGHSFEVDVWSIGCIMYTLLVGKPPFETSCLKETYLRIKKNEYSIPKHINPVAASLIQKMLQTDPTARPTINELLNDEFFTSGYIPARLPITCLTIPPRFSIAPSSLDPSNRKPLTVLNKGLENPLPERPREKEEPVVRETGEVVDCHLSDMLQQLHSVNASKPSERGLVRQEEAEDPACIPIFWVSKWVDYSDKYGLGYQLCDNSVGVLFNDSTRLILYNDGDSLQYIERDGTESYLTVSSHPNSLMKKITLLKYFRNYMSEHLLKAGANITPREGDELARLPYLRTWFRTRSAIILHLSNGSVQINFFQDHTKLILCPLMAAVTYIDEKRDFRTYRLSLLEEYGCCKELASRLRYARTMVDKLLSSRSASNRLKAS

Target | kinase activity remaining (inhibitor concentration 0.1 µM) [%] | kinase activity remaining (inhibitor concentration 1 µM) [%] | kinase activity remaining (inhibitor concentration 10 µM) [%]
EF2K | 106 | 97 | 85
BRK (UniProt Q13882) | 121 | 94 | 92
IRR (UniProt P14616) | 99 | 79 | 53
NEK6 (UniProt Q9HC98) | 109 | 96 | 66
PLK1 (UniProt P53350) | 102 | 114 | 98
MARK2 (UniProt Q7KZI7) | 116 | 113 | 95
MNK1 (UniProt Q9BUB5) | 105 | 103 | 83
IGF-1R | 101 | 108 | 114
MINK1 (UniProt Q8N4C8) | 98 | 97 | 40
PRK2 (UniProt Q16513) | 108 | 101 | 81
PHK | 110 | 91 | 86
CLK2 (UniProt P49760) | 86 | 43 | 9
PKC zeta | 115 | 112 | 106
